Reference: PubChem BioAssay AID1159580 (chemical genetic matrix, 2015)
Among all 5,500 compounds or so, about 2,000 (36%) were called active. Not shown: some 18% with an inconclusive outcome. Rule as the data show it: active = normalized growth mostly below about 0.91 (no sharp cut-off); inconclusive = no clear call, values can overlap the other calls; inactive = mostly above about 0.92. Some of the results follow.

Assay: chemical genetic growth profiling, strain panel (AID 1159580);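 also: tested at 20 µM; growth read once vehicle control cultures reached saturation at 30 °C; 1 = growth at the plate median or of vehicle wells; lower values mean less growth of the strain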
Conditions: growth OD

Measured: normalized growth

N#Cc1c(Cl)cccc1Cl
inactive: S. cerevisiae deletion strains, locus YJR075W, strain HOC1, hits give low values 1.02 | S. cerevisiae deletion strains, locus YKL009W, strain mrt4, hits give low values 1.02 | S. cerevisiae deletion strains, locus YKL068W, hits give low values 1.01 | S. cerevisiae deletion strains, locus YKL085W, strain MDH1 (second series), hits give low values 1.01 | S. cerevisiae deletion strains, locus YKL085W, strain MDH1, hits give low values 1.01 | S. cerevisiae deletion strains, locus YKL160W, strain elf1, hits give low values 0.981 | S. cerevisiae deletion strains, locus YKL190W, strain CNB1, hits give low values 1.02 | S. cerevisiae deletion strains, locus YKR001C, strain vps1, hits give low values 1.01 | S. cerevisiae deletion strains, locus YKR026C, strain gcn3, hits give low values 0.982 | S. cerevisiae deletion strains, locus YKR091W, strain srl3, hits give low values 0.978 | S. cerevisiae deletion strains, locus YLL001W, strain dnm1, hits give low values 0.988 | S. cerevisiae deletion strains, locus YLL026W, hits give low values 0.975 | S. cerevisiae deletion strains, locus YLL041C, strain sdh2, hits give low values 0.977 | S. cerevisiae deletion strains, locus YLR027C, strain aat2, hits give low values 0.959 | S. cerevisiae deletion strains, locus YLR039C, strain RIC1, hits give low values 1.01 | S. cerevisiae deletion strains, locus YLR058C, strain SHM2, hits give low values 1.02 | S. cerevisiae deletion strains, locus YLR102C, strain apc9, hits give low values 1.01 | S. cerevisiae deletion strains, locus YLR113W, strain HOG1, hits give low values 0.987 | S. cerevisiae deletion strains, locus YLR221C, strain rsa3, hits give low values 0.971 | S. cerevisiae deletion strains, locus YLR258W, strain gsy2, hits give low values 0.991 | S. cerevisiae deletion strains, locus YLR262C, strain YPT6 (second series), hits give low values 0.999 | S. cerevisiae deletion strains, locus YLR262C, strain YPT6, hits give low values 1.05 | S. cerevisiae deletion strains, locus YLR268W, strain sec22, hits give low values 0.999 | S. cerevisiae deletion strains, locus YLR320W, strain mms22, hits give low values 0.988 | S. cerevisiae deletion strains, locus YLR330W, strain CHS5, hits give low values 1.01 | S. cerevisiae deletion strains, locus YLR342W, strain FKS1 (second series), hits give low values 1.04 | S. cerevisiae deletion strains, locus YLR342W, strain FKS1, hits give low values 0.978 | S. cerevisiae deletion strains, locus YLR357W, strain rsc2, hits give low values 0.978 | S. cerevisiae deletion strains, locus YLR370C, strain arc18, hits give low values 0.965 | S. cerevisiae deletion strains, locus YLR371W, strain rom2, hits give low values 1.01 | S. cerevisiae deletion strains, locus YLR384C, strain iki3, hits give low values 0.975 | S. cerevisiae deletion strains, locus YLR418C, strain cdc73, hits give low values 1.01 | S. cerevisiae deletion strains, locus YML016C, strain PPZ1, hits give low values 1.01 | S. cerevisiae deletion strains, locus YML032C, strain rad52, hits give low values 1.02 | S. cerevisiae deletion strains, locus YML120C, strain ndi1, hits give low values 0.988 | S. cerevisiae deletion strains, locus YML124C, strain tub3, hits give low values 1.01 | S. cerevisiae deletion strains, locus YMR058W, strain fet3, hits give low values 0.968 | S. cerevisiae deletion strains, locus YMR078C, strain ctf18, hits give low values 1.02 | S. cerevisiae deletion strains, locus YMR125W, strain sto1, hits give low values 0.974 | S. cerevisiae deletion strains, locus YMR129W, hits give low values 1.01 | S. cerevisiae deletion strains, locus YMR205C, strain PFK2, hits give low values 1.01 | S. cerevisiae deletion strains, locus YMR223W, strain ubp8, hits give low values 1.01 | S. cerevisiae deletion strains, locus YMR231W, strain pep5, hits give low values 0.982 | S. cerevisiae deletion strains, locus YMR263W, strain SAP30, hits give low values 1.02 | S. cerevisiae deletion strains, locus YMR307W, strain GAS1, hits give low values 1.01 | S. cerevisiae deletion strains, locus YNL067W, strain RPL9B, hits give low values 1.01 | S. cerevisiae deletion strains, locus YNL071W, strain lat1, hits give low values 0.985 | S. cerevisiae deletion strains, locus YNL128W, strain TEP1, hits give low values 1.01 | S. cerevisiae deletion strains, locus YNL153C, strain GIM3, hits give low values 1.01 | S. cerevisiae deletion strains, locus YNL183C, strain NPR1, hits give low values 0.902 | S. cerevisiae deletion strains, locus YNL209W, strain ssb2, hits give low values 0.995 | S. cerevisiae deletion strains, locus YNL233W, strain BNI4, hits give low values 1.02 | S. cerevisiae deletion strains, locus YNL248C, strain rpa49, hits give low values 0.971 | S. cerevisiae deletion strains, locus YNL250W, strain rad50, hits give low values 1.02 | S. cerevisiae deletion strains, locus YNL271C, strain bni1, hits give low values 1.02 | S. cerevisiae deletion strains, locus YNL298W, strain CLA4, hits give low values 1.02 | S. cerevisiae deletion strains, locus YNL307C, strain MCK1, hits give low values 1.01 | S. cerevisiae deletion strains, locus YNL322C, strain KRE1 (second series), hits give low values 0.978 | S. cerevisiae deletion strains, locus YNL322C, strain KRE1, hits give low values 1.01 | S. cerevisiae deletion strains, locus YNR049C, strain mso1, hits give low values 0.958 | S. cerevisiae deletion strains, locus YNR052C, strain pop2, hits give low values 1.02 | S. cerevisiae deletion strains, locus YOL006C, strain TOP1, hits give low values 1.04 | S. cerevisiae deletion strains, locus YOL012C, strain htz1 1.37 | S. cerevisiae deletion strains, locus YOL147C, strain pex11, hits give low values 1.01 | S. cerevisiae deletion strains, locus YOR001W, strain rrp6, hits give low values 0.993 | S. cerevisiae deletion strains, locus YOR061W, strain CKA2, hits give low values 1.01 | S. cerevisiae deletion strains, locus YOR069W, strain VPS5, hits give low values 1 | S. cerevisiae deletion strains, locus YOR070C, strain gyp1, hits give low values 0.991 | S. cerevisiae deletion strains, locus YOR080W, strain dia2, hits give low values 0.963 | S. cerevisiae deletion strains, locus YOR083W, strain WHI5, hits give low values 0.974 | S. cerevisiae deletion strains, locus YOR106W, strain vam3, hits give low values 0.974 | S. cerevisiae deletion strains, locus YOR136W, strain idh2, hits give low values 1.01 | S. cerevisiae deletion strains, locus YOR144C, strain elg1, hits give low values 1.01 | S. cerevisiae deletion strains, locus YOR184W, strain ser1, hits give low values 1.03 | S. cerevisiae deletion strains, locus YOR231W, strain MKK1, hits give low values 0.966 | S. cerevisiae deletion strains, locus YOR265W, strain rbl2, hits give low values 0.966 | S. cerevisiae deletion strains, locus YOR270C, strain vph1, hits give low values 1.01 | S. cerevisiae deletion strains, locus YOR290C, strain snf2, hits give low values 0.985 | S. cerevisiae deletion strains, locus YOR316C, strain cot1, hits give low values 1.01 | S. cerevisiae deletion strains, locus YPL051W, strain arl3, hits give low values 0.995 | S. cerevisiae deletion strains, locus YPL055C, strain LGE1, hits give low values 1.05 | S. cerevisiae deletion strains, locus YPL078C, strain atp4, hits give low values 0.984 | S. cerevisiae deletion strains, locus YPL106C, strain sse1, hits give low values 0.975 | S. cerevisiae deletion strains, locus YPL240C, strain hsp82, hits give low values 0.979 | S. cerevisiae deletion strains, locus YPL241C, strain CIN2, hits give low values 1.01 | S. cerevisiae deletion strains, locus YPL256C, strain CLN2, hits give low values 0.968 | S. cerevisiae deletion strains, locus YPR119W, strain clb2, hits give low values 1.01 | S. cerevisiae deletion strains, locus YPR141C, strain kar3, hits give low values 1.02 | S. cerevisiae deletion strains, locus YPR163C, strain tif3, hits give low values 1.02 | S. cerevisiae deletion strains, locus YPR167C, strain met16, hits give low values 1.02 | S. cerevisiae deletion strains, strain wtn01, hits give low values 1.02 | S. cerevisiae strains, strain wild type, hits give low values 1.01
